TDP43 rescue: rescues yeast growth from TDP-43 toxicity | TDP-43 expressing yeast growth rescue, BacTiter-Glo, 24 h | Potency, µM (series often up to 46.1 µM), most hits filed as activators | 410,000 tested, 1.8% active; note: nearly all actives have a fitted effect of over 50% in size
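Yeast cells expressing TDP-43 under galactose induction are exposed to compounds for 24 hr at 30 deg C. BacTiter-Glo luminescence measures growth, so protective compounds score as activators.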
Abeta rescue: A-beta toxicity reversal in yeast. yeast expressing A-beta42, growth rescue, OD600, 48 h; response scale: 0% DMSO, 100% iron-clioquinol control. Potency, µM (top dose mostly 46.1 µM), most hits filed as activators. 410,000 tested, 0.063% active; note: nearly all actives have a fitted effect of over 55% in size
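Yeast A-beta toxicity model in growth medium with pinned compounds, 48 h at 30 C; growth read as absorbance at 600 nm. Normalized to FeCl3/clioquinol equimolar mix (positive) and DMSO (negative).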
FUS suppressor: FUS proteinopathy suppression in yeast; S. cerevisiae FUS-expressing, growth rescue, OD600, 24 h; Potency, µM (highest dose often 76.6 µM), usual class: activators; 390,000 tested, 0.24% active; note: nearly all actives have a fitted effect of over 55% in size
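Restored growth of FUS-toxic S. cerevisiae, read as 600 nm absorbance after 24 h at 30C in galactose medium (starting OD 0.005). Controls CP55940 and DMSO.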
aSyn yeast inh: rescues yeast growth from alpha-synuclein toxicity; Yeast expressing alpha-synuclein, growth rescue, BacTiter-Glo, 24 h; 370,000 tested, 0.14% active; Potency, µM (top dose mostly 46.1 µM), most hits filed as activators; note: nearly all actives have a fitted effect of over 65% in size
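Rescue of yeast growth: cells expressing toxic alpha-synuclein, induced in galactose at OD600 0.02, incubated with compound 24 h at 30 C. ATP luminescence quantified growth; inhibitors of toxicity appear as activators.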
Large screens that a line does not name were inactive. Rows were chosen to be rich in hits. Some 2.1% of all compounds tested hit in one or more screens of this group. Calls come from the whole dose curve; as a rule, active = well fitted curve in the direction sought with a large enough effect; inconclusive = small, poorly fitted or top-dose-only effect, or another doubt; inactive = no such curve, though single readings can be large; an effect the other way counts as inactive or inconclusive.

COc1cc(/C=C/c2nc3cc(Cl)ccc3c(=O)n2-c2cccc(C(F)(F)F)c2)cc(OC)c1OC	none (no result: aSyn yeast inh)
C#CCOCCOCCOCCNc1nc(N2CCN(C(=O)CCCCCCCCCCNC(=O)Cn3cc(C[C@@H](C)O)nn3)CC2)nc(N2CCN(C(=O)CCCCCCCCCCNC(=O)[C@H](CCCN=C(N)N)n3cc(C[C@@H](C)CC)nn3)CC2)n1	FUS suppressor 11.2µM
Cc1ccnc2nc(C(=O)OCCOc3ccccc3)nn12	none
CCOC(=O)C1=C(C)Nc2ccccc2N/C1=N\S(=O)(=O)c1cc(C(=O)O)ccc1Cl	none
Cc1ccc(SCc2nc(N)nc(Nc3ccccc3C)n2)c(C)c1	TDP43 rescue inconclusive, Abeta rescue inconclusive
c1cc2c(cc1Cc1cncc(Cc3ccc4c(c3)OCO4)c1)OCO2	none (no result: TDP43 rescue, Abeta rescue, FUS suppressor)
COc1ccc(NC(=S)Nc2cccc([N+](=O)[O-])c2)cc1	TDP43 rescue inconclusive
Cc1nn(Cc2ccc(F)cc2)c2sc(C(=O)Nc3ccc(N4CCOCC4)cc3N3CCOCC3)cc12	TDP43 rescue 14µM (no result: FUS suppressor)
Cc1ccc(/C(N)=N/OC(=O)C23CC4CC(CC(C4)C2)C3)cc1	TDP43 rescue 2µM
COc1ccc(NC(=O)C(Cl)=C(Cl)Cl)cn1	TDP43 rescue 13µM
Cc1cc(C)c(S(=O)(=O)c2ccccc2)c(N(C)C)n1	none
O=C(c1ccc(Cl)cc1)N1CCC(C(=O)N2CCCc3ccccc32)CC1	TDP43 rescue 14.1µM (no result: FUS suppressor)
CC1(C(=O)NCCCNc2ncc(C(F)(F)F)cc2Cl)C=CCN1C(=O)c1ccccc1 (stereo not drawn)	none
Cc1ccccc1S(=O)(=O)Nc1nc2ccccc2nc1N1CCOCC1	TDP43 rescue 18µM
O=C(C1COc2ccccc2O1)N1CCN(c2nc3c(F)cccc3s2)CC1 (stereo not drawn)	TDP43 rescue 10µM, Abeta rescue 13µM (no result: aSyn yeast inh)
O=C(NC1CCCCC1)c1ccc(-c2cn[nH]c2)c2ccoc12	TDP43 rescue 22µM
Fc1ccc(NC(=S)NCc2ccccc2Cl)cc1	Abeta rescue inconclusive
O=C(Nc1cccc(C(F)(F)F)c1)C1Cc2c(-c3ccco3)ccnc2O1 (stereo not drawn)	none
CCN(Cc1ccccc1)C(=O)C1CCCN(c2ncccn2)C1 (stereo not drawn)	none (no result: TDP43 rescue, Abeta rescue, aSyn yeast inh)
Cc1ccc(CNc2ncnc3c2nc2n3CCCC2)cc1	none (no result: aSyn yeast inh)
Cn1c2ccccc2c2cc(C(=O)N3CCOCC3)sc21	TDP43 rescue 14.1µM
Cc1ccc(C)c(N2CCN(C(=O)Cn3ncc4ccsc4c3=O)CC2)c1	FUS suppressor inconclusive, aSyn yeast inh 16µM
CN1CCN(c2ccc(NC(=O)c3ccc(C#N)cc3F)cc2Cl)CC1	none (no result: TDP43 rescue)
CCSc1nc2sc3c(c2c(=O)[nH]1)CCCC3	none
O=C(OCCn1c(=S)sc2ccccc21)c1ccccc1	TDP43 rescue 11.2µM (no result: FUS suppressor)
O=C(Nc1ccccc1)OCCCc1ccccc1	TDP43 rescue inconclusive
CCCCCn1cc2c(c1-c1ccccc1Br)c(=O)n(C)c(=O)n2C	TDP43 rescue 18µM (no result: aSyn yeast inh)
CC(C)c1nc(C(=O)N2CCCC(CCC(=O)N(C)CCc3ccccn3)C2)cs1 (stereo not drawn)	none
O=C(Nc1ccccc1Cc1ccccc1)c1ccccc1F	TDP43 rescue inconclusive, Abeta rescue 2.5µM
CCOc1ccccc1C(=O)N1CCC(n2nnc3cc(C)ccc32)CC1	TDP43 rescue 17.8µM
COc1ccc(NC(=O)CN(C)C(=O)CNC(=O)c2ccc(C)s2)cc1	none
CCCN(CC(=O)Nc1cc(Cl)cc(Cl)c1)CC(=O)Nc1ccc(F)c(F)c1F	TDP43 rescue 28µM, Abeta rescue inconclusive
Cc1ccccc1N(C)S(=O)(=O)c1nnc(NC(=O)C(C)C)s1	none (no result: aSyn yeast inh)
Cc1onc(-c2c(Cl)cccc2Cl)c1C(=O)c1ccc(F)cc1	TDP43 rescue 12.6µM
Cc1cccc2sc(=S)[nH]c12	TDP43 rescue inconclusive
O=C(/C=C/c1ccc2c(c1)OCO2)N1CCN(c2ccccc2F)CC1	TDP43 rescue 35.5µM (no result: FUS suppressor)
CNc1nc(-c2c(C)n(C)c3ccc(OC)cc23)cs1	none
O=C(NC(=S)Nc1ccccc1Br)C1CCCCC1	TDP43 rescue 16µM (no result: FUS suppressor)
CCOc1ccc(CCNC(=O)CSc2nnnn2-c2ccccc2)cc1OCC	none
Cc1ccc(C)c(Cn2c(-c3cccs3)nc3ccccc32)c1	TDP43 rescue 20µM (no result: aSyn yeast inh)
COc1cccc2sc3ccc(C#CC4(O)CCCCC4)cc3c(=O)c12	TDP43 rescue 15.8µM, FUS suppressor inconclusive
Cc1ccn2c(c1)nc(=O)c1cc(S(=O)(=O)N3CCOCC3)ccc12	none
C[C@@H]1CCN(C2CC2)S(=O)(=O)c2ccc(N3CCC[C@H]3CO)cc2O1	none (no result: TDP43 rescue, Abeta rescue, aSyn yeast inh)
CCCCCCOc1ccc(/C=C/C(=O)Nc2sc3c(c2C(=O)OC)CCC3)cc1OC	TDP43 rescue 17.8µM (no result: aSyn yeast inh)
O=C(C(=Cc1ccc(F)cc1)C(=O)c1ccccc1)c1ccccc1	TDP43 rescue 3.5µM, aSyn yeast inh inconclusive
Cc1cc(Cl)ccc1NC(=O)c1cc(S(=O)(=O)N2CCOCC2)cn1C	none (no result: aSyn yeast inh)
CCOC(=O)c1sc(=S)n(-c2cc(OC)ccc2OC)c1N	none
O=C(OC12CCCN(C1)/C(=C/c1ccc(Cl)cc1)C2)c1ccccc1 (stereo not drawn)	none (no result: TDP43 rescue, Abeta rescue, aSyn yeast inh)
Cc1cccc(N2CC(C(=O)Nc3nnc(SCc4ccccn4)s3)CC2=O)c1 (stereo not drawn)	FUS suppressor 17.8µM
O=[N+]([O-])c1ccc(Cl)c(-c2ccc(/C=N/c3c(-c4ccco4)nc4ccccn34)o2)c1	none
CCOC(=O)Cn1cc(C(=O)c2cccs2)c2ccccc21	TDP43 rescue 18µM
COc1ccc(Nc2nc(N)nc(CSc3nc4cc(OC)ccc4s3)n2)cc1	TDP43 rescue 20µM, FUS suppressor inconclusive (no result: aSyn yeast inh)
Cc1ccc(N2CCN(C(=O)C(=O)c3cccc([N+](=O)[O-])c3)CC2)cc1	TDP43 rescue 16µM
Cn1c(CO)c(-c2ccccc2)c2cc([N+](=O)[O-])ccc21	TDP43 rescue 14µM
Cc1ccccc1NCc1ccc([N+](=O)[O-])s1	TDP43 rescue 11µM
CC(O)(c1cccc(F)c1)c1nc(-c2cccc(C(F)(F)F)c2)cs1 (stereo not drawn)	none
Cc1ccc(NC(=O)CSCc2cnn(-c3ccccc3)c2-n2cccc2)c(Cl)c1	none (no result: aSyn yeast inh)
Cc1cccc(-n2c(=O)c3ccccc3n(Cc3ccccc3)c2=O)c1	TDP43 rescue 22µM (no result: aSyn yeast inh)
O=[N+]([O-])c1nn(-c2ccc3c(c2)OCCO3)n(O)c1=NC1CCCCC1	TDP43 rescue 7.9µM
Cc1noc(C)c1COc1ccccc1C(=O)N(C)Cc1ccc(C(C)(C)C)cc1	TDP43 rescue 35µM
Cc1c(C(=O)NCCc2ccc(Cl)cc2)sc2nc3n(c(=O)c12)CCC3	TDP43 rescue inconclusive
Cc1ccc(Nc2cc(C)nc(-c3ccccc3O)n2)cc1	TDP43 rescue inconclusive
COc1cc2c(NC3CCN(C)CC3)nc(N3CCCN(C)CC3)nc2cc1OCCCCCCN(C)C	none (no result: TDP43 rescue, Abeta rescue, FUS suppressor)
O=C1CSC2(C(=O)N(Cc3cccc(F)c3)c3ccccc32)N1c1cccc(C(F)(F)F)c1 (stereo not drawn)	TDP43 rescue 22µM, aSyn yeast inh inconclusive

Compound activity: PubChem, National Center for Advancing Translational Sciences (NCATS)
